D1 mod: allosteric modulators of human D1 dopamine receptor | P21728 | HEK293 D1, CRE-luciferase, dopamine EC30 potentiation; actives deviate in either direction | B-score at 10 µM | 5.9% of 58,000 active | AID 641;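 active = luminescence count or its row- and column-corrected plate score outside the 99.7% band of the plate's sample wells, on either side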
PostGolgi yeast: growth inhibition of a yeast mutant, post-Golgi transport screen | post-Golgi transport phenotypic cell assay | inhibition, % at 10 µM | 0.9% of 98,000 active | AID 739;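 note: yeast cells grown in 1536-well plates; yeast grown about 18 h at 30C before absorbance read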
PostGolgi ctrl: growth of the yeast control strain, post-Golgi counter-screen. efflux-deficient yeast background strain, growth absorbance A615, 16 h. inhibition, % at 10 µM. 5% of 98,000 active. AID 738
DAT uptake mod: human DAT dopamine uptake with cocaine, either direction; LLC-PK1 hDAT cells, [14C]-dopamine uptake with cocaine IC80; actives deviate in either direction; B-score at 10 µM; 1.3% of 110,000 active; Q01959; AID 449768;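 active = Z score or B-score, a plate-position-corrected score, falls beyond the plate's 99.7% confidence bounds, in either direction; inactive = both scores lie inside the 99.7% bounds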
Target sequence (Q01959 whole entry, looked up): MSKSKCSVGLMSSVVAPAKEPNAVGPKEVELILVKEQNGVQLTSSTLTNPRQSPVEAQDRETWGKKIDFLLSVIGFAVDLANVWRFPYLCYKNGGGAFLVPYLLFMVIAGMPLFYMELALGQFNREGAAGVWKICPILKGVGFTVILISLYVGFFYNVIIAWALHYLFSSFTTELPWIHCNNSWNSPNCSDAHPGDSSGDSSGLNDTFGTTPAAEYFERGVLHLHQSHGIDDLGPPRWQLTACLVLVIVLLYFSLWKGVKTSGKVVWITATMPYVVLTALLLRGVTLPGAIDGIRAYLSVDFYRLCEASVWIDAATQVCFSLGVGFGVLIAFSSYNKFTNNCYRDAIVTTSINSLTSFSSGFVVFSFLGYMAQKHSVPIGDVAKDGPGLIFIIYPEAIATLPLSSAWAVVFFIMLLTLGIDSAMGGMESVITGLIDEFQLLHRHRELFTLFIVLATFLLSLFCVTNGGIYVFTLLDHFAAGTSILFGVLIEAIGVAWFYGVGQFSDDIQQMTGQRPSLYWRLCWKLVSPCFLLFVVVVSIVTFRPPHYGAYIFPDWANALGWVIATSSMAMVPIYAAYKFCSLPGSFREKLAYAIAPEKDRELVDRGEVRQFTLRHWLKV
PLAP act: activates human placental alkaline phosphatase. 1.2% of 96,000 active. activation fold at 20 µM. purified PLAP enzyme, luminescent substrate read-out; active compounds read high; in the data active = activation fold above about 2
Cav3 T inh: human Cav3.2 channel inhibition, primary screen. Cav3.2-expressing cells, Fluo-4 calcium fluorescence FDSS; active compounds read low. B-score at 10 µM. 4% of 100,000 active;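 active = single-dose well whose peak fluorescence ratio is a statistical outlier from its plate by either plate-standardised score or position-corrected B-score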
Of the large screens only hits and unclear results are named; the others gave an inactive call; ! = not active in a repeat. An excerpt weighted towards active compounds, which were near 12% of everything screened. Cut-off read from the data, not from the text of the source, unless noted: active = inhibition above about 30%; inactive = the rest.

Nc1ccc(-c2n[nH]c(=O)c3ccccc23)cc1N	none
CCCCOC(=O)C(C#N)c1nc2ccccc2nc1N1CCOCC1 (stereo not drawn)	PostGolgi ctrl 37
COC(=O)c1sccc1NC(=O)Nc1cccc(Cl)c1Cl	PostGolgi ctrl 34 (no result: D1 mod)
COc1cc(CCCN2C(N)=NC[C@@H]2Cc2ccccc2)cc(OC)c1OC	none (no result: D1 mod, PostGolgi yeast, PostGolgi ctrl, PLAP act)
C=C1CCN([C@@H](Cc2ccccc2)C(=O)NCCCc2ccccc2)S(=O)(=O)c2ccccc21	Cav3 T inh -4.5 (no result: D1 mod, PostGolgi yeast, PostGolgi ctrl, PLAP act)
CCCC(=O)Nc1ccc(Cl)c(NC(=O)c2cccnc2Cl)c1	PostGolgi yeast 45 (no result: D1 mod)
CCN(CC)S(=O)(=O)c1cccc(C(=O)Nc2ccc(Cl)cn2)c1	none
CCCn1c2ccccc2c2nnc(SCC(=O)Nc3cc(C)on3)nc21	none (no result: D1 mod)
Cc1ccc(OCC(=O)Nc2ccc(S(=O)(=O)N3CCN(C)CC3)cc2)cc1	none (no result: D1 mod, PostGolgi yeast, PostGolgi ctrl, PLAP act)
COc1ccc(OC)c(NC(=O)CC(NCCC2=CCCCC2)C(=O)O)c1 (stereo not drawn)	none (no result: DAT uptake mod, Cav3 T inh)
Cc1cnc(Nc2nc3ccccc3o2)nc1C(=O)Nc1cccc(C(F)(F)F)c1	Cav3 T inh -6.1
CC(NC(=O)c1ccco1)c1cccc2ccccc12 (stereo not drawn)	none (no result: D1 mod, PostGolgi yeast, PostGolgi ctrl, PLAP act)
CCSc1nc2ccccc2n1Cc1ccccc1F	Cav3 T inh -5 (no result: D1 mod, PostGolgi yeast, PostGolgi ctrl, PLAP act)
COc1ccc(OC)c(NC(=O)CSc2nnc(C)n2Cc2ccccc2)c1	none
O=C(Nc1ccc(Cl)cc1)Nc1ccc(N2CCOCC2)cc1	none
CC1CCCCC1NC(=O)Cn1c(CN2CCCCC2)nc2ccccc2c1=O (stereo not drawn)	none
COc1ccc(OC)c(NC(=O)CN2C(=O)NC3(CCOc4ccccc43)C2=O)c1 (stereo not drawn)	none (no result: D1 mod)
Cn1c(SCC(=O)Nc2ccc(NC(=O)c3cccs3)cc2)nnc1-c1ccncc1	none (no result: D1 mod, PostGolgi yeast, PostGolgi ctrl, PLAP act)
CCOC(=O)C(C)Sc1nnc(Cc2cc(=O)[nH]c(=O)[nH]2)n1-c1cccc(OC)c1 (stereo not drawn)	PostGolgi ctrl 32.0
CCOc1cc(CNCCO)cc(Br)c1OCc1cccs1	none (no result: D1 mod)
COc1ccc(NC(=O)CSc2nnc(Cc3cccn3C)n2-c2ccc(C)cc2)cc1OC	none
Cc1ccc(C(C)C)c(OCC(=O)Nc2ccc3c(c2)nc(CN2CCCC2)n3C)c1	PLAP act 2 (no result: D1 mod)
CCOC(=O)Cc1c(C)c2ccc(N(CC)CC)cc2oc1=O	PostGolgi yeast 46 (no result: DAT uptake mod, Cav3 T inh)
NC12CC3CC(C1)CC(CO)(C3)O2	none
Cc1cc(C)c(C#N)c(Sc2nnnn2-c2ccccc2)n1	none (no result: D1 mod)
Cn1cccc1Cc1nnc(SCC(N)=O)n1-c1ccc(F)cc1	none
Cc1c(C(=O)Nc2ccc(Cl)cn2)oc2ccccc12	PostGolgi ctrl 31 (no result: PLAP act)
COCc1cc(C)nc(N2CCN(Cc3ccccc3)CC2)c1C#N	none (no result: D1 mod)
CCCCCn1c(CCC(=O)Oc2ccccc2OC)nc2c1c(=O)[nH]c(=O)n2CCCC	none (no result: D1 mod)
CC(C)(C)n1nnnc1CN(Cc1cccnc1)Cc1ccccc1Cl	PostGolgi yeast 50 (no result: D1 mod)
COc1ccc(-n2c(Cc3ccccc3)nnc2SCC(=O)N2CCCc3ccccc32)cc1	Cav3 T inh -8.5 (no result: D1 mod, PostGolgi yeast, PostGolgi ctrl, PLAP act)
CCOc1ccc(NC(=O)CN(C)CC(=O)Nc2cc(Cl)ccc2C#N)cc1OCC	PLAP act 2.1 (no result: D1 mod)
CCOC(=O)c1sc(C)c(C(=O)NC2CCCCC2)c1N	DAT uptake mod -2.7 (no result: D1 mod)
CCCc1cc(=O)[nH]c(SC(CC)C(=O)Nc2ccccc2C#N)n1 (stereo not drawn)	none
N#CC(C(=O)NCc1ccco1)c1nc2ccccc2nc1N1CCOCC1 (stereo not drawn)	Cav3 T inh -3.61
CC(C)N(C(=O)CSc1nc2ccccc2n1Cc1ccccc1F)C(C)C	Cav3 T inh -9 (no result: D1 mod, PostGolgi yeast, PostGolgi ctrl, PLAP act)
Cn1cccc1Cc1nnc(SCC(=O)N2CCCc3ccccc32)n1-c1ccc(F)cc1	Cav3 T inh -7.9
COc1cc(OC)cc(C(=O)N[C@H](C(=O)NC23CC4CC(CC(C4)C2)C3)C(C)C)c1	PostGolgi yeast 47.2 (no result: D1 mod)
CCOP(=O)(c1ccccc1)c1nc(-c2ccccc2Cl)oc1N1CCCCC1 (stereo not drawn)	Cav3 T inh -11 (no result: D1 mod, PostGolgi yeast, PostGolgi ctrl, PLAP act)
CCOC(=O)c1c(N)sc2c(OC)c(Br)ccc12	PostGolgi ctrl 44
CC(C)(C)C(=O)Nc1nc(C2CCCN2S(=O)(=O)c2ccc(Cl)cc2)cs1 (stereo not drawn)	Cav3 T inh -4 (no result: D1 mod)
C=CCOC(=O)C1=C(C)OC(N)=C(C#N)C1c1c(C)nn(-c2ccccc2)c1Cl (stereo not drawn)	Cav3 T inh -9.18
COc1cccc(CNc2cccc3cccnc23)c1O	none
Cc1cc(C)nc(Sc2c(C)nn(-c3ccccc3)c2C)n1	none
c1ccc(-c2cn3c4c(sc3n2)CCCC4)cc1	D1 mod -9.9
CCCCn1c(CN2CCN(c3cccc(Cl)c3)CC2)nc2c1c(=O)n(C)c(=O)n2C	D1 mod -2.9, PLAP act 2.1, Cav3 T inh -6.9
COc1ncccc1-c1nnn(-c2ccc(F)cc2)n1	none (no result: D1 mod, PostGolgi yeast, PostGolgi ctrl, PLAP act)
CC(C)(C)OC(=O)NCCc1nnc(SCC(=O)Nc2cccc(Cl)c2)o1	none
Cc1ccc(N(CC(O)CN2CCOCC2)S(=O)(=O)c2ccc3ccccc3c2)cc1 (stereo not drawn)	none
Cc1ccc(Cn2nnc3c(=O)[nH]c(C4CCCN(S(=O)(=O)c5ccccc5)C4)nc32)cc1 (stereo not drawn)	none (no result: D1 mod)
Nc1c(C(=O)NC2CC2)c2nc3ccccc3nc2n1-c1ccc2c(c1)OCO2	none
O=C(NC1=NCCS1)c1sc2ccccc2c1Cl	none (no result: D1 mod)
CC(=O)c1nn(-c2ccc(Br)cc2)cc1C(=O)c1ccco1	none (no result: D1 mod, PostGolgi yeast, PostGolgi ctrl, PLAP act)
Cc1cc2ncn(C3CC(=O)N(Cc4ccccc4)C3=O)c2cc1C (stereo not drawn)	PostGolgi ctrl 40
Cc1ccc(C(=O)NC(=S)NNC(=O)c2ccccc2[N+](=O)[O-])cc1	Cav3 T inh -7.98 (no result: D1 mod, PostGolgi yeast, PostGolgi ctrl, PLAP act)
CCOc1ccccc1NC(=O)CN(c1ccc(C)cc1)S(=O)(=O)c1c(C)n[nH]c1C	PLAP act 2.1
COc1ccccc1/C=C1\S/C(=N/NC(=O)c2cccc(Br)c2)NC1=O	Cav3 T inh -4.2 (no result: D1 mod)
CCOC(=O)c1[nH]c2ccc(F)cc2c1NC(=O)c1cc(OC)c(OC)c(OC)c1	PostGolgi ctrl 30.0 (no result: Cav3 T inh)
OC(COc1ccc(Cl)c2ccccc12)CN1CCN(c2ccccn2)CC1 (stereo not drawn)	PostGolgi ctrl 34 (no result: DAT uptake mod)
Cc1c(Cl)cccc1NC(=O)c1cc(-c2ccccc2O)n[nH]1	none (no result: D1 mod, Cav3 T inh)
O=C(Nc1ccccc1N1CCCCC1)c1ccco1	PostGolgi ctrl 33 (no result: D1 mod)
COc1cc2c(cc1OC)C(C(=O)N1CCN(c3ccccc3)CC1)C(c1cccs1)N(C)C2=O (stereo not drawn)	none (no result: D1 mod)
COc1ccc(-n2c(NC(=O)c3ccco3)c(C#N)c3nc4ccccc4nc32)cc1	none
CCC(=O)N1CCc2cc(S(=O)(=O)NC(Cc3ccccc3)C(=O)NC3CCCCC3C)ccc21 (stereo not drawn)	PLAP act 2.3 (no result: D1 mod)
CCN1CCN(C(c2ccc(OC)cc2)C(O)C(=O)c2c[nH]c3ccccc23)CC1 (stereo not drawn)	none (no result: D1 mod)

Source: PubChem BioAssay (several laboratories)
